The list is not random: actives were taken first. Their share in the collection is about 1.3%.
PKM2 act – qHTS Assay for Activators of Human Muscle isoform 2 Pyruvate Kinase | Pyruvate kinase PKM (Homo sapiens), P14618 | purified PKM2, Kinase-Glo ATP luminescence, activation; response scale: 0% is enzyme alone, no compound | Potency, µM (titrated, usually from 57.5 µM), for the others: at the top dose activation, actives largely listed as activators | hit rate 0.34% among 260,000 | AID 1631, 2009; active means well fitted activation curve with a large enough effect; inconclusive means small, poorly fitted or top-dose-only effect; inactive means no such curve, though single readings can be large or run the other way; further: potency means the concentration at half of the fitted maximal effect; on the % scale 0 is the no-effect control and ±100 the full control effect; nearly all actives have a fitted effect of over 55% in size
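hPK-M2, >95% pure; 0.1 mM ADP / 0.5 mM PEP final; imidazole pH7.2 buffer w/ 7 mM MgCl2, 50 mM KCl; 1 h RT; Kinase-Glo lum. Intermediate enzyme activity for dual inhibitor/activator qHTS.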
TRPML1 ag – qHTS for Agonists of the Human Mucolipin Transient Receptor Potential 1 (TRPML1) | hit rate 0.12% among 410,000 | activation, % (no concentration beside the values) | TRPML1-expressing cells, Ca2+ dye fluorescence, FDSS; further: 0% is about no effect
Target sequence (Q9GZU1 whole entry, looked up): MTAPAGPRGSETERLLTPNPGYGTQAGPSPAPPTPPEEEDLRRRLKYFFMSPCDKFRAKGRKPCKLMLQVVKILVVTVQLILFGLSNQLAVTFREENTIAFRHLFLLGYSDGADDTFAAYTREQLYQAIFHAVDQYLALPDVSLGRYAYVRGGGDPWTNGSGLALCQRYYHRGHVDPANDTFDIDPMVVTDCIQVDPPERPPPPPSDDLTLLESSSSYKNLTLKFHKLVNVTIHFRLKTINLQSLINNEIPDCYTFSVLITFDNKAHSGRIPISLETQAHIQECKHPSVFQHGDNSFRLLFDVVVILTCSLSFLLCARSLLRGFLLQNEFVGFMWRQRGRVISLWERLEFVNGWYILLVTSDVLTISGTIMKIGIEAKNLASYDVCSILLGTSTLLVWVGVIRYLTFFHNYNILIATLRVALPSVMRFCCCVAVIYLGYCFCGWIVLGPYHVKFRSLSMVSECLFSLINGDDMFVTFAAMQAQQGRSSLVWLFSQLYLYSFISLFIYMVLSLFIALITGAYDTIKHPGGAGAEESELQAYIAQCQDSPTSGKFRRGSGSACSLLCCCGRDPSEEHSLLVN
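Calcium fluorescence on an FDSS kinetic reader gave the read-out. Tet-induced TRPML1-DL cells were plated overnight, dye-loaded (Ca8 with quencher, 45-90 min, room temperature, dark), then read 110 s after compound addition, and again 110 s after 4uM final 54-4 (EC80).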
IL2 activator – qHTS of IL-2 Activators. IL-2 activation reporter assay, cell-based qHTS; stimulated with anti-CD3/CD4/CD28 beads; in transgenic mouse T cells. hit rate 0.065% among 360,000. activation, % (series mostly up to about 46 µM); further: 0% is about no effect
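Using fluorescent plate cytometry, EGFP and DsRed are detected in transgenic mouse T cells stimulated 18 h at 37 degrees C with antibody-coated beads after 60 min compound pretreatment.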
TRPML1 blocker – qHTS for Inhibitors of the Human Mucolipin Transient Receptor Potential 1 (TRPML1) | TRPML1-inducible cells, Ca2+ dye fluorescence, FDSS; stronger effect = lower value; inhibition of EC80 agonist-evoked calcium signal | activity change, negative = inhibition, % (no concentration beside the values) | Mucolipin-1 (Homo sapiens), Q9GZU1 | hit rate 0.02% among 390,000; in the data active means activity change below about -50%; inconclusive means between about -30% and that limit;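 further: stimulus is agonist 54-4 at its EC80 concentration; on the % scale 0 is the no-effect control and ±100 the full control effect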
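TRPML1-DL cells, Tet-induced overnight (~16 h, 37 °C) at 1,500 cells/well, were loaded with Ca8 no-wash dye plus quencher for 45-90 min at room temperature. Compounds were pinned during FDSS kinetic reading; agonist 54-4 at EC80 (4 uM final) then added.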
PTAP TSG101 blk – qHTS Assay for Iinhibitors of HIV-1 Budding by Blocking the Interaction of PTAP/TSG101 | Potency, µM (doses to about 115 µM), without a hit: at the highest dose activity change, negative = inhibition, hits mostly inhibitors | 340,000 tested, under 10 active | Fluorescence polarization, FITC-PTAP peptide / Tsg101 binding; active means well fitted inhibition curve with a large enough effect in the main read-out, with a control signal flat, not every such curve was filed as active; inconclusive means small, poorly fitted or top-dose-only effect, or effect the other way, or a change in a side signal; inactive means no such curve, though single readings can be large or run the other way; further: potency means the concentration at half of the fitted maximal effect; % of control where 0% means no effect
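Fluorescence anisotropy tracks displacement of a FITC-tagged PTAP peptide (50 nM) from the Tsg101 binding domain (10 uM), following a 20 min room-temperature incubation at pH 7.5.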
BRCA1 expr act – qHTS Assay to Identify Small Molecule Activators of BRCA1 Expression. hit rate 1.1% among 380,000. AID 624202, 2012. Potency, µM (highest dose often 46.1 µM), for inactives: at the top dose activation, hits mostly activators. MCF7-BRCA1-FFLuc reporter, luminescence, 48 h; response scale: scaled: vehicle 0%, 10 µM genistein 100%; active means well fitted activation curve with a large enough effect; inconclusive means small, poorly fitted or top-dose-only effect; inactive means no such curve, though single readings can be large or run the other way; further: potency means the concentration at half of the fitted maximal effect; nearly all actives have a fitted effect of over 80% in size
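MCF7-BRCA1-FFLuc cells, 2000/well in phenol-red-free MEM, attached 2 h then treated 48 h at 37 C. Luciferase luminescence read 15 min after reagent; normalized to genistein maximum activation (10microM) and DMSO, concentration-response fitted.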
* marks the source's active call; other numbers are inactive results; ? = inconclusive; . = not tested or not shown; [ ] = dose if it differs, or a comment. Unless noted, no stated cut-off is given here; in the data, active means activation above about 50%; inconclusive means mostly about 30% to 49%; inactive means weaker than that.

SMILES | PKM2 act | TRPML1 ag | IL2 activator | TRPML1 blocker | PTAP TSG101 blk | BRCA1 expr act
Cc1ccc(C)c(N2CCN(C(c3ccccc3)c3nnnn3C(C)(C)C)CC2)c1 (stereo not given) | . | 86* | 0 | . | . | -6%
COc1ccccc1CN(Cc1cc2cc3c(cc2[nH]c1=O)OCCO3)Cc1nnnn1Cc1ccco1 | 20µM* | 7 | 2 | 2 | -7% | 5%
O=S(=O)(c1ccc2c(c1)CCC2)N1CCN(c2nc(-c3ccccc3)nc3ccccc23)CC1 | . | 0 | . | . | . | 0%
COc1ccc(C(=O)Cc2cc3ccccc3oc2=O)cc1 | . | 0 | 1 | -4 | 0% | 4.5µM*
Cc1ccc(C(=O)c2oc3ccccc3c2NC(=O)c2cc(-c3ccc(Cl)cc3)on2)cc1 | . | -1 | . | -9 | . | 5%
C/C(Cc1ccccc1)=N\NC(=O)c1ccccn1 | 0% | 0 | 0 | -1 | 0% | 2.2µM*
CCCCOCCCNC(=O)C[C@@H]1C[C@@]2(C(=O)OC)CC(C)(C)CC=C2N(CCc2ccc(OC)c(OC)c2)C1=O | . | . | -1 | . | . | .
COc1ccc(NC(=O)[C@@H](c2ccccc2)N2Cc3ccccc3C2=O)cc1OC | . | 1 | . | 39 | . | -8%
O=C(/C=C(\O)c1ccccc1)C(=O)NNC(=O)c1ccccc1 | . | . | -3 | . | -5% | 13µM*
C=CCNC(=S)NNC(=O)COc1ccc2cc(Br)ccc2c1 | 0% | 0 | -5 | 30 | -3% | 10µM*
O=C(COc1ccc(F)c(Cl)c1)c1ccc[nH]1 | -1% | -1 | 1 | 18 | -3% | 93%
Cc1ccc(NC(=O)c2ccc(Cl)c(N3C(=O)C=CC3=O)c2)cc1 | 20µM* | 3 | -1 | -1 | -7% | -60%
c1ccc(CSc2nc3ncccn3n2)cc1 | . | 3 | 1 | 7 | -5% | 2.5µM*
O=C(/C=C/c1cccc2ccccc12)NCCC1=CCCCC1 | -1% | 2 | -2 | 25 | -1% | 11µM*
CC(C)OC(=O)c1ccc(NC(=O)c2ccccc2)cc1 | -4% | 1 | -1 | -7 | -1% | 2.5µM*
O=C(Nc1ccc2c(c1)OCCO2)C(=O)c1c[nH]c2ccccc12 | -11% | 1 | -4 | -17 | -1% | 17%
O=C(NNCc1ccc(O)cc1)c1ccccc1Cl | 13%[0.46 µM] | 2 | 0 | 13 | 4% | 13µM*
COc1ccc(-c2nnc(SCC(=O)N3CCOCC3)o2)cc1 | -1% | 0 | -1 | -8 | -4% | ?
O=C(NCCc1ccccc1)c1nc2ncccn2n1 | -2% | 2 | 0 | -12 | -3% | 5%
Cc1ccc(C)c(OCc2cc(C(=O)N3C[C@@H](C)O[C@@H](C)C3)no2)c1 | -1% | 1 | -4 | 2 | -1% | 4.5µM*
N/C(=N\OC(=O)/C=C/c1ccccc1Cl)c1ccccn1 | -30% | 5 | -3 | 3 | -11% | -18%
COc1cc2c(cc1N)-c1ccc(N)cc1C2=O | . | -1 | -1 | -1 | . | 10µM*
O=C(OCC(=O)N1CCN(C(=O)c2ccco2)CC1)c1cc(-c2ccco2)nc2ccccc12 | 16µM* | 1 | -1 | -2 | 0% | 6%
COC(=O)c1ccc(N=Nc2ccccc2)cc1 | -3% | -1 | -1 | -6 | 1% | 10µM*
COc1ccc(OC)c2c1C(=O)c1ccccc1C2=O | -6% | 11 | 12 | -13 | ? | 4%
SMILES | PKM2 act | TRPML1 ag | IL2 activator | TRPML1 blocker | PTAP TSG101 blk | BRCA1 expr act
O=C(NCCSc1ccccc1)c1cncc(Br)c1 | -4% | 0 | 0 | 9 | -1% | 7.9µM*
O=C(c1ccc(S(=O)(=O)c2cccc(Cl)c2)c([N+](=O)[O-])c1)N1CCN(Cc2ccccc2)CC1 | 3.2µM* | -1 | -7 | -1 | -2% | -88%
Clc1ccc(-c2nnc(-c3ccc4ccccc4c3)o2)cc1 | . | 0 | -1 | 7 | 1% | 2µM*
N/C(=N\OC(=O)/C=C/c1ccccc1Cl)c1cccnc1 | -5% | 0 | -2 | 4 | 1% | 4µM*
O=C(O)COc1ccc2occ(C(=O)c3ccccc3)c2c1 | 1% | -1 | -3 | 4 | -5% | -11%
CCc1cc2c(-c3ccccc3)cc(=O)oc2c2c1OCN(Cc1ccc(F)cc1)C2 | . | 2 | . | -17 | . | .
COc1cccc(C(=O)Nc2cccc(-c3nc4ncccn4c3C)c2)c1 | . | 0 | . | -9 | . | .
COc1ccc(-c2nc(CN3CCN(Cc4ccccc4)CC3)c(C)o2)cc1 | -4% | 0 | 0 | 2 | 2% | -10%
Cc1[nH]c2ccccc2c1C(=O)C(=O)Nc1ccc2c(c1)OCCO2 | -3% | 1 | -3 | 28 | -3% | 10µM*
O=[N+]([O-])c1ccc(COc2ccc(CN3CCCCC3)cc2)cc1 | . | 0 | -1 | 18 | -11% | 7.9µM*
CCn1c(C(=O)NC2CCC(C)CC2)cc2sccc21 (stereo not given) | . | 1 | -1 | 71 | -1% | ?
O=C(O)c1ccc(N/N=C/c2cccc3nccnc23)cc1 | 0% | . | 1 | . | -6% | 13µM*
O=C(Nc1ccon1)c1ccc(N2CCCCC2)c([N+](=O)[O-])c1 | -7% | 4 | -1 | -1 | -13% | 13µM*
CC(C)CC(=O)OCc1cc(=O)n2nc(C3CCCCC3)sc2n1 | . | 0 | . | -26 | . | 0%
CSc1ncc(Cl)c(C(=O)N(Cc2ccccc2Cl)C2CCS(=O)(=O)C2)n1 (stereo not given) | . | 0 | . | -1 | . | .
COCc1nc(-c2ccc(-c3ccc(OC)cc3)nc2OC)no1 | 5% | 1 | -1 | 40 | -6% | 0%
O=C(O)c1ccccc1N=Nc1ccc(O)cc1 | . | 0 | 0 | -2 | -15% | 0%
CC1(C)CC(=O)C(C(c2cc([N+](=O)[O-])ccc2Cl)C2C(=O)CC(C)(C)CC2=O)C(=O)C1 | . | -1 | 0 | 10 | 1% | -17%
O=C(NNc1nc2ccccc2s1)C1CC1 | -19% | 0 | 2 | -15 | -10% | 25%
O=C(CSc1ncccn1)Nc1ccc2c(c1)CCC2 | -14% | -1 | 0 | -8 | -5% | 8.9µM*
Cn1c2ccccc2c2cnn(CC(=O)Nc3ccccc3F)c(=O)c21 | . | 0 | . | -4 | . | 24%

Source: PubChem (National Center for Advancing Translational Sciences (NCATS))
